High-throughput results deposited in PubChem by National Center for Advancing Translational Sciences (NCATS).
Compounds with a hit are over-represented: about 9.4% of the library has one in this group of screens.
SMN2 splice enh: enhancers of SMN2 splice variant expression | HEK293 SMN2-luciferase splicing reporter, luminescence, 30-36 h | Potency, µM (series often up to 46.1 µM), without a hit: top-dose activity change, positive = activation, hits mostly activators | 210,000 tested, 2.8% active | AID 1458; further: % of control where 0% means no effect; nearly all actives have a fitted effect of over 55% in size
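qHTS luciferase splicing reporter: luminescence rises when SMN2 exon 7 is included in transfected HEK293 cells. Compound exposure lasted 30-36 h at 37C, with 4.5 mM final sodium butyrate as control, followed by a ONE-Glo read.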
Rab9 prom act: Rab9 promoter activation; Huh7 Rab9 promoter-luciferase reporter, luminescence, 24 h; Potency, µM (titrated, usually from 9.22 µM), for inactives: at the highest dose activation, negative = inhibition, hits mostly activators; 320,000 tested, 2.8% active; further: % of control where 0% means no effect; nearly all actives have a fitted effect of over 60% in size
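Stable Rab9-luc Huh7, 1500 cells/well, 2 h settle; cmpd in DMSO, 24 h, 37 °C/5% CO2; luciferase reagent 10 min RT; luminescence.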
NPC1 prom act: activates the NPC1 promoter; Huh7 NPC1 promoter luciferase reporter, 24 h; 320,000 tested, 2.4% active; AID 485313; Potency, µM (doses to about 9.22 µM), for the others: at the highest dose activation, hits mostly activators; further: % of control where 0% means no effect; nearly all actives have a fitted effect of over 60% in size
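Huh7 reporter cells (NPC1 promoter driving luciferase) are dosed with compound for 24 h at 37 °C, 5% CO2; luciferase detection reagent is then added and luminescence measured after 10 min at ambient temperature.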
FLuc modulator: inhibits or activates purified firefly luciferase, miR-21 counter-screen. P08659. Potency, µM (doses to about 57.5 µM), for the others: at the top dose activity change, negative = inhibition, usual class: inhibitors. 360,000 tested, 6.9% active. purified FLuc, Km substrates, luminescence inhibition;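 further: plate controls were vehicle for no effect and reference inhibitor for full effect; nearly all actives have a fitted effect of over 55% in size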
Target sequence (P08659 whole entry, looked up): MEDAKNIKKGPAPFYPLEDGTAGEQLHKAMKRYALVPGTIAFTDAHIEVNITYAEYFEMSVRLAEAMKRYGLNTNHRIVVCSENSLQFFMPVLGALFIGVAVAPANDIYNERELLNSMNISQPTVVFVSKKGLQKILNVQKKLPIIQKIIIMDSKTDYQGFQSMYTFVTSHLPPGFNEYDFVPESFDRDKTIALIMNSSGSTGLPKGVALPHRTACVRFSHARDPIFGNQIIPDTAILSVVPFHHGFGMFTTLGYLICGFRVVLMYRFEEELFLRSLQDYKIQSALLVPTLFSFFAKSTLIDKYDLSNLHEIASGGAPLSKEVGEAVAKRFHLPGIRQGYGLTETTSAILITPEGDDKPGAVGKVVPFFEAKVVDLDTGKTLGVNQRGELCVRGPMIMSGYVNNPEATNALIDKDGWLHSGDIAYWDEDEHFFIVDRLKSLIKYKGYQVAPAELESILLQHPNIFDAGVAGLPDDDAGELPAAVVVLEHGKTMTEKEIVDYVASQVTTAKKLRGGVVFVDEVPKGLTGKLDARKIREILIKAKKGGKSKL
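Purified P. pyralis luciferase (10nM final) with 10uM D-luciferin and 10uM ATP (Km levels) in 50mM Tris acetate pH 7.5, 10mM Mg acetate, 0.01% Tween-20, 0.05% BSA; qHTS 6-point titration, ~60 µM downward; luminescence read.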
ELG1 genotoxic: induces genotoxicity in HEK293T cells with luciferase-tagged ELG1; HEK293T ELG1-luciferase reporter, luminescence, 16 h; Potency, µM (titrated, usually from 46 µM), inactives show at the top dose activity change, positive = activation, most hits filed as activators; 330,000 tested, 1.3% active; AID 504466; further: % of control where 0% means no effect; nearly all actives have a fitted effect of over 60% in size
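Luminescence read-out: rising ELG1-luciferase signal, reflecting elevated ELG1 protein under genetic stress, flags genotoxic compounds. Cells were treated for 16 hr at 37 °C before ONE-Glo detection.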
ELG1 repair inh: ELG1-dependent DNA repair inhibition. Potency, µM (series often up to 46.1 µM), for inactives: at the highest dose activity change, negative = inhibition, most hits filed as inhibitors. HEK293T ELG1-luciferase reporter, luminescence, 16 h; DNA damage induced by 5-fluorouridine. 330,000 tested, 2.3% active. AID 504467; further: on the % scale 0 is the no-effect control and ±100 the full control effect; nearly all actives have a fitted effect of over 55% in size
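Overnight (16 hr) co-exposure of 2,000 cells/well to 5-fluorouridine and compound at 37 °C preceded detection. Luciferase was quantified via ONE-Glo luminescence; loss of signal denotes inhibition.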
* = called active by the depositor; ? = inconclusive; / = not tested or not shown; [ ] = remark or other dose. The call rests on the fitted dose curve; in most records, active means well fitted curve in the direction sought with a large enough effect; inconclusive means small, poorly fitted or top-dose-only effect, or another doubt; inactive means no such curve, though single readings can be large; an effect the other way counts as inactive or inconclusive. Potency means the concentration at half of the fitted maximal effect.

SMILES	SMN2 splice enh	Rab9 prom act	NPC1 prom act	FLuc modulator	ELG1 genotoxic	ELG1 repair inh
CCN(CC)S(=O)(=O)c1ccc2c(c1)N(CC(=O)N(C)Cc1ccccc1)C(=O)CO2	-10%	/	/	-8%	/	/
Cn1cc(/C=C(\C#N)C(=O)Nc2ccccc2O)c2ccccc21	/	?	27%	?	-11%	8.2µM*
Cc1nn2c(C)c(C(=O)NCC(C)c3ccccc3)cnc2c1-c1ccccc1 (stereo not given)	/	/	/	-19%	/	/
COCc1cc(C)nc2oc(C(=O)c3ccccc3)c(N)c12	10%	3%	-1%	17µM*	4%	1%
O=C(Nc1ccc(F)c(F)c1)C1CCCN1S(=O)(=O)c1cccc2nsnc12 (stereo not given)	-16%	/	/	5%	/	/
C[C@@H](CO)NC(=O)c1ccc2c3n(nc2c1)-c1ccccc1CO3	/	?	0.45µM*	0.6µM*	?	?
Nc1nn2cc(-c3ccc(Br)cc3)nc2c2ccccc12	/	2.2µM*	1.8µM*	1.7µM*	?	?
O=C(O)c1cccc(NC(=O)c2cccc(NC(=O)C3CCCO3)c2)c1 (stereo not given)	1%	26%	28%	3µM*	0%	?
COc1cc(C(=O)Nc2ccc(C)cc2)c2ccccc2n1	/	-28%	-22%	-9%	13%	22%
O=C(O)c1ccc(C(=O)O)c(C(=O)Nc2ccc3c(c2)Cc2ccccc2-3)c1	11%[9.22 µM]	/	/	/	/	/
COCC(=O)Nc1nnc(-c2ccc(C(C)(C)C)cc2)s1	8.9µM*	0.56µM*	1.1µM*	1.9µM*	3.7µM*	?
COc1cccc(C(=O)NNC(=O)C(=O)Nc2ccc(C)cc2)c1	/	4%	-2%	-18%	4%	12%
COc1ccc(/C=N/NC(=O)c2ccc3nc[nH]c3c2)cc1OC	/	-4%	0%	?	-5%	5%
O=C(O)c1cccc(-c2nc3ccccc3[nH]2)c1	16µM*	?	?	1.9µM*	-6%	?
O=C(N=Nc1c(O)n(Cc2ccccc2)c2ccccc12)c1cc2ccccc2cc1O	10µM*	?	?	1.1µM*	?	?
CCN(CC)S(=O)(=O)c1ccc(NC(=O)COC(=O)c2ccc(-n3nc(C)cc3C)cc2)cc1	-4%	-1%	-1%	1%	-1%	?
Cc1cc(C)c(Cn2c(=O)n(CCCC(=O)NCc3ccc4c(c3)OCO4)c(=O)c3sccc32)c(C)c1	18%	/	/	4%	/	/
CCc1ccn2cc(-c3cc(-c4ccccc4)no3)nc2c1	/	-36%	-31%	0.067µM*	?	?
Cc1ccc(C(=O)Nc2ccc(O)cc2C(=O)O)cc1C	-13%	-32%	2%	3.4µM*	8%	0%
CCCCC(CC)Cn1c(Oc2ccccc2)nc2c1c(=O)n(C)c(=O)n2C (stereo not given)	-10%	/	/	-10%	/	/
CC(=O)Oc1ccc(/C=N/NC(=S)Nc2ccccc2)cc1	11µM*	4µM*	3.2µM*	?	9.2µM*	?
Cc1ccc(OCC(=O)NNC(=O)c2ccco2)c(C)c1	/	2%	12%	12µM*	11%	?
Cc1nc(-c2cccc(NC(=O)c3ccco3)c2)cs1	/	11%	0%	?	9%	19%
Cn1ccc(NC(=O)c2ccc([N+](=O)[O-])cc2)n1	/	1%	3%	3%	0%	22%
CCN(CC)S(=O)(=O)c1ccc(N2CCOCC2)c(NC(=O)CC(C)(C)C)c1	/	7%	9%	-2%	-3%	8%
SMILES	SMN2 splice enh	Rab9 prom act	NPC1 prom act	FLuc modulator	ELG1 genotoxic	ELG1 repair inh
N#CC1=C(N)C(C#N)(C#N)C(c2cccnc2)C2CCCC=C12 (stereo not given)	-14%	9%	0%	4%	-16%	7.3µM*
Cc1ccc(C(=O)N2CCc3cc(CNC(=O)c4ccccc4F)ccc32)cc1	/	/	/	19µM*	/	/
Cc1ccc(C)c(N2CCN(C3(c4ccccc4)C(=O)c4ccccc4C3=O)CC2)c1	-8%	/	/	-7%	/	/
COc1cc(/C=N/NC(=O)c2nc(C)cc(C)n2)ccc1O	?	19%	14%	?	9%	?
Cc1ccc(N2CCN(/N=C/c3ccncc3)CC2)cc1	-32%	-18%	-13%	-4%	-4%	18µM*
O=C(Nc1ccccc1F)c1ccc2ncsc2c1	/	4µM*	2.2µM*	?	18%	?
CCC(C)NC(=O)c1c(N)n(/N=C/c2cccnc2)c2nc3ccccc3nc12 (stereo not given)	-13%	2%	-2%	-3%	-18%	12µM*
O=S(=O)(c1ccccc1)N1CN2CN(C1)CN(S(=O)(=O)c1ccccc1)C2	0%[9.22 µM]	/	/	/	/	/
Cc1cc(C)c(NC(=O)c2sc3nc(C)cc(C)c3c2NC(=O)c2ccccc2)c(C)c1	-9%	/	/	0%	/	/
O=c1c2ccccc2nnn1CSc1nnc(-c2ccc3c(c2)OCO3)o1	?	?	?	6.7µM*	?	?
CC(C)OC(=O)c1cccc(C(=O)Oc2ccc(Br)cc2)n1	1%	-5%	-4%	9.5µM*	0%	-11%
COc1ccccc1CNC(=O)c1ccc2c(c1)CCN2S(=O)(=O)c1ccc(Cl)cc1	-14%	/	/	-2%	/	/
CCOc1ccccc1CNC(=O)c1nn(C)c2c1CS(=O)(=O)c1ccccc1-2	/	-2%	4%	-1%	-9%	16µM*
Cc1ccc(CNC(=O)c2c(-c3ccc(Br)cc3)noc2C)o1	/	/	/	-18%	/	/
O=C(/C=C/c1ccc([N+](=O)[O-])cc1)Nc1cccc(S(=O)(=O)NC2=NCCCCC2)c1	/	/	/	/	-9%	15µM*
C/C(=N/N=C/c1ccccc1O)c1ccccc1O	/	?	25%	1.1µM*	6.5µM*	?
CNC(C)C#Cc1ccc2c(=O)c3c(OC)cccc3oc2c1 (stereo not given)	/	?	?	24µM*	?	?
O=C(CC1CCCC1)Nc1ccc(Cl)c(S(=O)(=O)N2CCOCC2)c1	/	/	/	/	-5%	21µM*
CCOc1ccc2nc(NC(=O)c3ccc(OC)c(S(=O)(=O)N4CCOCC4)c3)sc2c1	-25%	-4%	-2%	-15%	-32%	13µM*
COc1ccccc1N1CCN(c2ncc(C(=O)N3CCN(c4cccc(Cl)c4)CC3)c3ccccc23)CC1	-70%	-17%	-27%	-10%	-20%	5.2µM*
CC(C)Cn1c(CN2CCN(c3cccc(Cl)c3)CC2)nc2c1c(=O)[nH]c(=O)n2C	/	/	/	-1%	/	/
CCN(C(=O)CSc1nc2cc(C(=O)OC)ccc2c(=O)n1Cc1ccco1)c1cccc(C)c1	-6%	-2%	-3%	-3%	-13%	7.3µM*
Cc1csc(SCC(=O)Nc2ccc(C)c(F)c2)n1	/	17%	9%	/	3%	?
COc1ccc(C(=O)N/N=C/c2sc(=O)n(Cc3cccc(C(=O)O)c3)c2Cl)cc1	/	5%	1%	27µM*	1%	-2%
O=C(Oc1ccc(Cl)cc1)c1ccc(COC(=O)c2cnccn2)cc1	12%	-3%	-5%	12µM*	9%	3%
